# CYP2C19 activ: increases human CYP2C19 enzyme activity | P33261 | 96,000 tested, under 10 active | recombinant CYP2C19, luciferin-H EGE luminescence; hits give high values; 0 = fully inhibited enzyme, 1 = untreated enzyme | activation factor at 5 µM;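 active = activation factor of at least 2 at 5 µM in the primary screen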;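 also: 0 = wells with 2.5 mM tranylcypromine and 1 = vehicle-only wells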
# Target sequence (P33261 whole entry, looked up): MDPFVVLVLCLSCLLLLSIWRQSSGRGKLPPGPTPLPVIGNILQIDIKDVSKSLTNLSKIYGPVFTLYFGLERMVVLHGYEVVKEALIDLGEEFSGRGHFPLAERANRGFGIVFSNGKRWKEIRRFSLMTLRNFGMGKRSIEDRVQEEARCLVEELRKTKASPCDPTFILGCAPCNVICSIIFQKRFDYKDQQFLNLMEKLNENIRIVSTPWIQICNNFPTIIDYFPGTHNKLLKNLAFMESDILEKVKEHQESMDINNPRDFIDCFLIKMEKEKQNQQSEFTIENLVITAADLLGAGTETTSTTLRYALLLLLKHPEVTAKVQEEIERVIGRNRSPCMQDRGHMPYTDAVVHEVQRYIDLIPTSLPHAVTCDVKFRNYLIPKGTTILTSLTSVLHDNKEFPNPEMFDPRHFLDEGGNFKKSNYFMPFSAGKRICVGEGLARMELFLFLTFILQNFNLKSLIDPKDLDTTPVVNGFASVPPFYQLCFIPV
# PostGolgi ctrl: inhibits growth of the yeast control strain; efflux-deficient yeast background strain, growth absorbance A615, 16 h; inhibition, % at 10 µM; hit rate 5% among 98,000
# CYP2C9 inh: blocks human cytochrome P450 2C9; inhibition, % at 5 µM; CYP2C9 Supersomes, luciferin-H conversion, luminescence; hit rate 20% among 96,000; AID 777;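 active = blocking of liver enzyme CYP2C9 beyond about 50% at 5 µM, limit read from the data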
# PostGolgi yeast: growth inhibition of a yeast mutant, post-Golgi transport screen; post-Golgi transport phenotypic cell assay; inhibition, % at 10 µM; hit rate 0.9% among 98,000; AID 739;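 also: yeast cells grown in 1536-well plates; yeast grown about 18 h at 30C before absorbance read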
# CYP2C9 activ: CYP2C9 (human) activation | hit rate 1.4% among 96,000 | AID 1024 | P11712 | activation factor at 5 µM | recombinant CYP2C9, luciferin-H conversion, luminescence; hits give high values; factor 1 = untreated enzyme, 0 = blocked;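 active = activation factor of 2 or more for CYP2C9 at a 5 µM dose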;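 also: 0 = sulfaphenazole-blocked wells and 1 = vehicle-only wells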
# CYP2C19 inhib: inhibitors of human CYP2C19. CYP2C19 Supersomes, luciferin-H EGE luminescence, 30 min. inhibition, % at 5 µM. hit rate 21% among 96,000;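 active = CYP2C19 inhibition above a set limit at 5 µM in the primary screen, cut at about 50% in these data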;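 also: plate controls were negative control wells for no effect and 2.5 mM tranylcypromine positive control for full effect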
# Starred values were filed as active, the others as inactive. The list is not random: actives were taken first. Their share in the collection is about 32%. Rule as the data show it, unless noted: active = inhibition above about 30%; inactive = the rest.
SMILES,CYP2C19 activ,PostGolgi ctrl,CYP2C9 inh,PostGolgi yeast,CYP2C9 activ,CYP2C19 inhib
c1ccc(-c2ccc(-c3ccccn3)nn2)nc1,0.4,2,18,-6,0.8,56*
CCC(C)(C)n1nnnc1C(c1ccc(OC)c(OC)c1)N1CCN(c2ccccc2)CC1 (stereo not drawn),0.3,-5,71*,-4,0.3,68*
COc1ccc(S(=O)(=O)NC(C)C(=O)Nc2ccccc2F)cc1 (stereo not drawn),0.6,15,3,-3,1,43
CCN(CC)S(=O)(=O)c1ccc(C(=O)N2CCN=C2SC)cc1,0.9,5,7,-5,0.9,14
COc1ccc(C(C)=O)cc1COC(=O)Cc1n[nH]c(=O)c2ccccc12,0.6,1,44,-11,0.6,42
CCOc1ccc(Br)cc1S(=O)(=O)N1CC(C)OC(C)C1 (stereo not drawn),0.1,17,-3,-9,1,88*
CCOC(=O)c1c(NC(=O)CN(C)C)sc(C(=O)N(CC)CC)c1C,0.7,-1,38,1,0.6,30
Cc1cc(NC(=O)CSc2nnc(-c3c[nH]c4ccccc34)n2-c2ccc(Cl)cc2)no1,1.1,-4,-25,-1,1.2,-12
O=C1CC(c2cccnc2)c2cc3c(cc2N1)OCO3 (stereo not drawn),1,5,4,1,1,-2
Cc1ccc(S(=O)(=O)NC(CC(=O)n2nc(C)cc2C)c2ccccc2)cc1 (stereo not drawn),0,35*,94*,-5,0.1,100*
COC(=O)CCN(C1CCCCC1)S(=O)(=O)c1ccc(S(=O)(=O)N2CCCCC2)cc1,0.9,16,8,16,0.9,8
CC(=O)N1C(C(=O)O)CSC1c1ccc(C)cc1 (stereo not drawn),1.2,-4,-9,-7,1.1,-25
O=C1c2ccccc2C(=O)N1CCCCn1c(=O)oc2ccccc21,0.5,44*,31,4,0.7,48
Nc1ccccc1Oc1ncc(C(F)(F)F)cc1Cl,0.3,12,-20,4,1.2,72*
O=C(Cn1cc(C(=O)COc2ccccc2)c2ccccc21)NCc1ccco1,0.6,9,78*,3,0.2,39
COC(/C=C/Nc1ccc(C)c(C)c1)=C(C#N)C#N,1,25,9,2,0.9,0
O=C1C2C3C=CC(C3)C2C(=O)N1Cc1ccccc1 (stereo not drawn),0.2,12,19,-7,0.8,84*
CCn1cc(C(=O)N2CCc3ccccc32)c(=O)c2cc(S(=O)(=O)N3CCCCCC3)ccc21,0.7,-6,67*,-3,0.3,29
O=C(CCNS(=O)(=O)c1cccs1)N1CCCCCC1,0.8,1,-6,-3,1.1,19
Cc1cnc(NC(=O)CCCc2nc3ccccc3s2)s1,0.6,21,31,-3,0.7,42
CC1=C(C(=O)OCC2CCCO2)C(c2ccc(O)cc2)NC(=O)N1 (stereo not drawn),1,4,-8,0,1.1,0
CSc1nc2ccc(S(=O)(=O)NC3CCCCC3)cc2s1,0.3,71*,31,0,0.7,74*
Cc1cc(C)c(NS(=O)(=O)c2ccc(Cl)c(C(=O)O)c2)c(C)c1,1,2,61*,-9,0.4,1
COc1ccc(-c2noc(CCC(=O)Nc3cc(Cl)c(OC)cc3OC)n2)cc1,0.2,14,54*,-4,0.5,82*
COCCN(C(=O)c1csnn1)C(C(=O)NC(C)(C)C)c1cccc(OC)c1 (stereo not drawn),0.9,-10,12,-2,0.9,15
SMILES,CYP2C19 activ,PostGolgi ctrl,CYP2C9 inh,PostGolgi yeast,CYP2C9 activ,CYP2C19 inhib
COc1ccc(/C=N/NC(=O)CCCC(=O)NC2CCCCC2)cc1,1,0,-2,-1,1,-1
COc1cc(OC)cc(C(=O)NCCNC(=O)c2ccccc2)c1,0.5,3,46,0,0.5,53*
CCCNC(=O)NC(C(=O)OC)C12CC3CC(CC(C3)C1)C2 (stereo not drawn),0.3,7,40,17,0.6,69*
O=C(NC1CCCc2ccccc21)C1CCN(S(=O)(=O)N2CCCCCC2)CC1 (stereo not drawn),1,16,-15,-3,1.2,-1
COc1ccc(OC)c(-n2c(SCC(C)=O)nnc2-c2cccc(S(=O)(=O)N(C)C)c2)c1,0.9,6,17,1,0.8,14
CCc1nn(C(C)C(=O)Nc2cccc(C)c2C)c(=O)c2cc3occc3n12 (stereo not drawn),0.3,13,66*,2,0.3,71*
O=S(=O)(Cc1ccccc1)N1CCN(C/C=C/c2ccccc2)CC1,0.7,12,14,3,0.9,33
COc1ccc(S(=O)(=O)NNC(=O)c2csc(-n3nc(C)cc3C(F)(F)F)n2)cc1OC,0.9,3,54*,17,0.5,14
Cc1ccc(C(=O)Nc2nc(C)c(C)s2)o1,0.7,0,32,-3,0.7,29
C=CCn1sc(N)c(C(=O)OCC)c1=S,0.9,2,35,-3,0.7,14
CCOC(=O)CSC1=Nc2ccccc2C2=NC(CC(=O)NCc3ccccc3)C(=O)N12 (stereo not drawn),1,2,57*,0,0.4,3
CCOC(=O)CSc1cc(CS(=O)(=O)c2ccccc2)nc(-c2ccccc2)n1,0.2,18,54*,19,0.5,81*
Nc1nc(CN2CCc3ccccc3C2)nc(Nc2ccccc2)n1,0.5,14,52*,-3,0.5,47
CCOC(=O)C(NC(C)=O)(Nc1ccc(F)cc1)C(F)(F)F (stereo not drawn),0.4,-2,6,1,0.9,63*
Cc1cccc(NCc2nc(SCC(N)=O)n[nH]2)c1,0.7,4,3,9,1,30
COC(=O)Nc1ccc(OC)c(OC)c1,0.9,24,10,-8,0.9,9
COc1ccnc(N=CNOCc2cccc(Cl)c2Cl)c1C#N,0.4,-2,8,-10,0.9,58*
Fc1cc(F)c2nc(N3CCCCC3)sc2c1,0.9,-12,6,-1,0.9,13
O=C(c1ccco1)N(Cc1cccs1)C1CCS(=O)(=O)C1 (stereo not drawn),0.9,22,3,-6,1,6
O=C(NCc1ccccn1)C1CCN(S(=O)(=O)N2CCCC2)CC1,1.1,39*,-1,-1,1,-6
Cc1cc(NC(=O)CSc2nnc(-c3ccccc3)n2Cc2ccco2)no1,0.8,-3,-15,-3,1.2,20

# Assay outcomes as filed in PubChem BioAssay.
